In publication PMC4336329 (PLoS ONE, 2015):
Hit rate of the full screen: of about 310,000 compounds, about 2,200 (0.71%) showed an effect of 50% or more. The effect is printed as a negative number. For the sample, strong results were picked, then their nearest neighbours and some compounds at random.

Target: human ether-à-go-go-related gene (hERG) potassium channel (human, UniProt Q12809)
Assay: primary screen, population patch clamp on CHO cells stably expressing hERG; higher = less effect of the substance

Chain of human ether-à-go-go-related gene (hERG) potassium channel (Q12809 whole entry, looked up): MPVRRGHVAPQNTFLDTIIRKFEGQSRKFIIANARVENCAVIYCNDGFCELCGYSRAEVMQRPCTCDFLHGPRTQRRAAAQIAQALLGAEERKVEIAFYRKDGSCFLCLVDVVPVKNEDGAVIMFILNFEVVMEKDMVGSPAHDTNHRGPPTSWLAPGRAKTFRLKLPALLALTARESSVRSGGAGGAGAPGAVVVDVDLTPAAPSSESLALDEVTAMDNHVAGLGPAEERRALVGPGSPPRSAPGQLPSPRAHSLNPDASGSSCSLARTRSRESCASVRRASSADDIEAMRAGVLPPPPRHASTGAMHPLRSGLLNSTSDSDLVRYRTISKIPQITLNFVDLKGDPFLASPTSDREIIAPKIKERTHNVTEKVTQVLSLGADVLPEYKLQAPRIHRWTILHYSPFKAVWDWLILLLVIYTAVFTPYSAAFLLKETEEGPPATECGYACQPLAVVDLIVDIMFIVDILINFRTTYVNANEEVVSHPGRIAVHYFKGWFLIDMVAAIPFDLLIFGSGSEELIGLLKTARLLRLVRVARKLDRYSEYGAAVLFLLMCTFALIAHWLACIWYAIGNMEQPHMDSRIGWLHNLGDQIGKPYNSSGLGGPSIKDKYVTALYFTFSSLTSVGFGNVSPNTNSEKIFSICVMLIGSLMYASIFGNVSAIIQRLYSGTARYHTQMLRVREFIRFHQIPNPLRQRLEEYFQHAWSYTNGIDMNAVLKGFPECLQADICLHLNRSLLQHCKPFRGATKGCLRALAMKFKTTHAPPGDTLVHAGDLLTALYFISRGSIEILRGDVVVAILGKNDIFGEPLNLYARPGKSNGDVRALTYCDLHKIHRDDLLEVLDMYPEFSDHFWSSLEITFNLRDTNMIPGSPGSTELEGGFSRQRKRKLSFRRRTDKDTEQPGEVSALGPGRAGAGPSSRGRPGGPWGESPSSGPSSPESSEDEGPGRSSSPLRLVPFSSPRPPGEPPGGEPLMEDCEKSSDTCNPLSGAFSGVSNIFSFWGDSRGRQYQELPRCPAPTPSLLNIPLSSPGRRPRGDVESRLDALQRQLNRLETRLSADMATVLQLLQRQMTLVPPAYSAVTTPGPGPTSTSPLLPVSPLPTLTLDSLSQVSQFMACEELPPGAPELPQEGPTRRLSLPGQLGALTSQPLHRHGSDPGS

| Compound | hERG current change (%, negative = inhibition) at 1uM |
| --- | --- |
| CCOc1ccccc1C(=O)NCC(=O)NC(C)c1ccc(-n2ccnc2)cc1 (stereo not shown) | -58.3% |
| CCN1CCN(CC(=O)Nc2cc(C(F)(F)F)ccc2OCCOC)CC1.O=C(O)C(=O)O | -70.9% |
| Cc1ccc(C(=O)N/C(=C\c2cn(C)c3ccccc23)C(=O)NCCCn2ccnc2)cc1 | 13.5% |
| CN(C)C(CNC(C(=O)Nc1ccc([N+](=O)[O-])cc1Br)c1ccccc1)c1ccccc1 (stereo not shown) | 11.9% |
| COc1ccc(C(=O)C2CCCN(Cc3cn[nH]c3-c3ccc(F)cc3)C2)cc1OC (stereo not shown) | -25.9% |
| O=C(NCc1ccccc1)c1ccc(NC(=O)c2ccco2)cc1 | 5.4% |
| CN(C)C1(CNC(=O)c2ccc(NS(=O)(=O)c3ccc(Cl)c(Cl)c3)cc2)CCCCC1 | -50.9% |
| c1ccc2oc(-c3[nH]ncc3CN3CCSCC3)cc2c1 | 9.72% |
| Nc1cc(=O)[nH]c(SCC(=O)Nc2ccc(Cl)c(Cl)c2)n1 | 1.55% |
| O=C(c1ccc2c(c1)OCCO2)C1CCN(C(=O)c2ccc(F)c(F)c2)CC1 | 2.71% |
| COC(=O)c1[nH]c2ccc(Br)cc2c1NC(=O)C(C)N1CCN(C2CCCCC2)CC1 (stereo not shown) | -82.6% |
| C[C@@H]1CN(Cc2nc(Cc3ccccc3F)no2)C[C@H](C)O1 | 8.68% |
| CN(Cc1ccccc1)C(=O)N1CCOCC1 | 17.7% |
| COc1ccc(CC(=O)Nc2c(C(=O)N3CCN(c4ccccc4OC)CC3)oc3ccccc23)cc1OC | 9.46% |
| COc1ccccc1C(=O)Nc1ccccc1N1CCN(C(=O)c2ccc(Cl)cc2)CC1 | -85.2% |
| O=C(NCC1CCN(C(=O)c2ccc([N+](=O)[O-])cc2)CC1)c1ccc([N+](=O)[O-])cc1 | -74.6% |
| COc1ccccc1CNS(=O)(=O)c1ccc(-n2cccn2)cc1 | 13.3% |
| CC(C)(C)c1ccc(/C=N/OCC(=O)NCc2ccc(F)cc2)cc1 | 11.5% |
| COc1ccc(Cl)cc1N(C)C(=O)CCNC(=O)Cn1cnc2ccccc2c1=O | 11.2% |
| Cc1ccc2c(CN3CCN(Cc4ccccc4)CC3)cc(=O)oc2c1 | -84% |
| COc1ccc(S(=O)(=O)n2nc(OC(=O)C3CCCCC3)cc2N)cc1 | 9.89% |

| Compound | hERG current change (%, negative = inhibition) at 1uM |
| --- | --- |
| CCCCCN=Cc1c(C)[nH]n(-c2nc3ccccc3s2)c1=O | -16.9% |
| COc1ccc(OC)c(/C=N/N(C)c2ccccc2)c1 | 12.4% |
| CC(C)OCCCn1c(=NC(=O)c2cccs2)c(C#N)cc2c(=O)n3ccccc3nc21 | -67.1% |
| Cc1ccc(CSCCNS(C)(=O)=O)cc1 | 10.9% |
| CC(=O)N1CCC(C(=O)NC2CC(C)(C)Cc3c2cnn3-c2ccc(F)cc2)CC1 (stereo not shown) | -11.3% |
| CSc1ccc(CN2CCC(Cc3ccccc3)CC2)cc1 | -29.6% |
| CC1CN(S(=O)(=O)c2cccc(C(=O)Nc3ccc4c(c3)CCC4)c2)CC(C)O1 (stereo not shown) | 1.39% |
| N=c1c(S(=O)(=O)c2ccc(F)cc2)cc2c(=O)n3ccccc3nc2n1CC1CCCO1 (stereo not shown) | -2.33% |
| COc1ccc(OC)c(NC(=O)CN2CCC(NC(=O)c3ccccc3C)CC2)c1 | -4.31% |
| COc1ccc2nc3sc(C(=O)N4CCN(C)CC4)cc3cc2c1 | -12% |
| CC(C)(C)c1ccc(OC(=O)c2ccc(-n3cncn3)nc2)cc1 | 10.9% |
| CCNCCC(CCC(C)C)c1ccc2c(c1)OCO2 (stereo not shown) | -64.3% |
| COc1ccc(CNC(=O)C2CC(c3cccc([N+](=O)[O-])c3)=NO2)cc1 (stereo not shown) | 5.46% |
| CCOC(=O)C(C)n1cnc2c(nnn2Cc2ccc(C)cc2)c1=O (stereo not shown) | 11.6% |
| Cc1nc2ccccc2c(=O)n1NC(=O)/C=C/c1ccc(Br)cc1 | 2.25% |
| O=C(Nc1ccnn1C1CCN(CCCC2CCCC2)CC1)c1ccccc1Cl | -99% |
| CCN1C(=O)c2ccc(C(=O)NCc3ccco3)cc2C1=O | 11% |
| O=C(NN1C(=O)c2ccccc2NC1c1ccco1)c1ccccc1 (stereo not shown) | 4.38% |
| COc1ccc(CC(=O)NCC2CCCN(Cc3ccc(F)cc3F)C2)cc1 (stereo not shown) | 8.71% |
| CCOC(=O)c1[nH]c2ccc(OC)cc2c1NC(=O)CCN1CCN(Cc2ccccc2)CC1 | -36% |
| O=C(CSc1nc2ccccc2c(=O)n1CC1CCCO1)NCc1ccc2c(c1)OCO2 (stereo not shown) | 9.71% |

| Compound | hERG current change (%, negative = inhibition) at 1uM |
| --- | --- |
| OC(COc1ccccc1)Cn1c2ccccc2c2ccccc21 (stereo not shown) | 8.25% |
| Cc1cccc(NC(=O)CN2CCN(C(=O)c3cncn3-c3ccc(F)cc3)CC2)c1C | -22.2% |
| Cc1c(C(=O)OCC(=O)NCc2ccco2)oc2ccccc12 | 10.1% |
| CC1=C(C(=O)NC2CC(C)(C)Cc3c2cnn3-c2cccc(F)c2)OCCO1 (stereo not shown) | -3.59% |
| C=CCn1c(SCC(=O)Nc2ccc(N3CCOCC3)cc2)nnc1-c1ccco1 | 8.51% |
| N#Cc1c2c(c(Nc3ccc(O)cc3)n3c1nc1ccccc13)CCC2 | 11.7% |
| CCCc1[nH]n(-c2ccc([N+](=O)[O-])cc2)c(=O)c1C=NCCCn1ccnc1 | -50.1% |
| COC(=O)c1ccccc1NC(=O)CNc1cc(Cl)ccc1N1CCOCC1 | -0.671% |
| CC(C)=CCc1c(O)cc2c(c1O)C(=O)CC(c1ccccc1)O2 (stereo not shown) | 12.9% |
| CCOc1ncccc1C(=O)Nc1ccc(Cl)c(S(=O)(=O)N2CCCC2)c1 | 2.41% |
| CCN1CCN(Cc2nc(N)nc(Nc3ccc(C)c(C)c3)n2)CC1 | -14.8% |
| CCOc1c(Br)cc(CNc2ncn[nH]2)cc1OC | 9.07% |
| O=C(c1cc(-c2ccc(Cl)cc2)n(-c2ccc(Cl)cc2Cl)n1)N1CCOCC1 | -40.7% |
| Cn1c(CCNC(=O)c2ccccc2F)nnc1SCc1nc2ccccc2c(=O)[nH]1 | 11.4% |
| COc1cc(O)c(C(CCN2CCCCC2)c2ccc3c(c2)OCO3)c(OC)c1 (stereo not shown) | -72.1% |
| CCOc1ccc2oc(C(=O)NCc3ccccc3CN3CCCC3)c(C)c2c1 | -12.2% |
| O=c1[nH]c(SCc2ccccc2)nc2c1cnn2-c1ccc(F)cc1 | 4.7% |
| C=CCNc1nc(C(=O)OCC(=O)Nc2cc(S(C)(=O)=O)ccc2Cl)cs1 | 4.15% |
| CC(C)c1csc(CN2CCN(Cc3ccccc3)C(CCO)C2)n1 (stereo not shown) | 10.1% |
